In PubChem BioAssay AID463173 (ICCB-Longwood Screening Facility, Harvard Medical School, 2010):
The whole screen tested about 52,000 compounds, of which about 4,300 (8.3%) were called active. What follows is part of a selection rich in actives, with near analogues and random picks from the rest. A number with no mark means an inactive call. Cut-off read from the data, not from the text of the source: active = survival mostly below about 52% (no sharp cut-off); inactive = mostly above about 56%.

test system: DeltatarO mutant; assay: growth inhibition of S. aureus wild type versus tarO mutant, primary screen, teichoic acid synthesis inhibitors, RN4220, OD600 (AID 463173); settings: OD600, 18 h, hits give low values, screened at 18.75 µg/mL (by protocol)

Row | Compound | survival
1 | COc1ccc(C2c3c(n(C)c4ccccc34)C(=O)N2CC(=O)Nc2cccc(Cl)c2)cc1 (stereo unspecified) | 80%
2 | Cc1cc(C)n(C(C)CC(=O)Nc2cccc(C#N)c2)n1 (stereo unspecified) | 78%
3 | CC(=O)c1ccc(N2CCN(S(=O)(=O)c3cc(-c4onc(C)c4C)ccc3C)CC2)cc1 | 84%
4 | O=C(Nc1ccccc1C(=O)OCc1cc(=O)n2c3c(sc2n1)CCCC3)c1ccc(Cl)cc1 | 0% (active)
5 | Cc1cccc(-c2nc3nc(C)cc(N4CCN(c5ccccc5)CC4)n3n2)c1 | 60%
6 | Cc1cccc(NC(=O)c2c(N)sc3c2CCC(C)C3)c1 (stereo unspecified) | 59%
7 | CCOC(=O)c1sc(NC(=O)/C=C/c2ccc(C(C)C)cc2)c(C(=O)OCC)c1C | 52%
8 | Cc1cc(C)c2oc(C(=O)Nc3sc4c(c3C(=O)NCc3ccco3)CCCC4)cc(=O)c2c1 | 82%
9 | CCOCCc1nn2c(=O)cc(COC(=O)COc3ccc(C)c(C)c3)nc2s1 | 89%
10 | CCCn1c(N2CCN(Cc3ccc(Cl)cc3)CC2)nc2ccccc21 | 91%
11 | Cc1cc(C)cc(OC(C)C(=O)Nc2nonc2-c2ccc(Br)cc2)c1 (stereo unspecified) | 14% (active)
12 | CN(C)c1ccc(C(CNS(=O)(=O)c2ccccc2)N2CCc3ccccc32)cc1 (stereo unspecified) | 99%
13 | Nc1no[n+]([O-])c1C(=O)NCCO | 65%
14 | O=C(COCc1cc(-c2cccs2)on1)N1CCN(c2ccccc2)CC1 | 72%
15 | COC(=O)c1c(NC(=O)/C(C#N)=C/c2ccccc2)sc2c1C(C(=O)OC)CC2 (stereo unspecified) | 58%
16 | Cc1ccc(S(=O)(=O)c2nc(-c3cccs3)oc2SCC(=O)Nc2cc(C)cc(C)c2)cc1 | 70%
17 | COc1cccc(NC(=O)CCNS(=O)(=O)c2ccc(Br)s2)c1 | 37% (active)
18 | Cc1cc(OCC(=O)Nc2cc(-c3nc4ccccc4[nH]3)ccc2C)ccc1Cl | 96%
19 | Cc1ccc(-n2ncc(C(=O)NCCN3CCOCC3)c2C2CCN(C(=O)OC(C)(C)C)CC2)c(C)c1 | 37% (active)
20 | CCOc1ccc(C(=O)NC2CCN(C(=O)NCc3ccccc3)CC2)cc1 | 84%
21 | CCC12CN3CC(C)(CN(C1)C3c1ccccc1C)C2=O (stereo unspecified) | 76%
22 | COc1ccc(N2CCN(C(=O)c3nc(-c4ccc(Cl)cc4)n4c3CCCCC4)CC2)cc1 | 81%

Row | Compound | survival
23 | CCc1ccc(NC(=O)CN2CCN(Cc3ccccc3)S2(=O)=O)cc1 | 68%
24 | O=C(Nc1ccc2c(c1)CCC2)C1CCN(c2ccc(S(=O)(=O)N3CCCC3)cc2)CC1 | 103%
25 | COc1ccc(-c2nc3ccccc3n2Cc2ccccc2)cc1 | -1% (active)
26 | O=C(CSC1=Nc2ccccc2C2=NC(Cc3ccccc3)C(=O)N12)Nc1ccccc1 (stereo unspecified) | 74%
27 | O=S(=O)(Nc1cccc(-c2ccc(N3CCCC3)nn2)c1)c1ccc(F)c(C(F)(F)F)c1 | 71%
28 | CCN(Cc1ccccc1)C(=O)C1CCN(S(=O)(=O)c2ccc3c(c2)CCCN3C(C)=O)CC1 | 80%
29 | O=S(=O)(c1ccc2nc(Nc3ccc(Br)cc3F)ccc2c1)N1CCCC1 | 117%
30 | CN(CC(=O)Nc1cccc(F)c1)S(=O)(=O)c1ccc2c(c1)n(C)c(=O)c(=O)n2C | 102%
31 | COc1cccc(C(=O)NC2CC(=O)N(c3ccc4c(c3)OCCO4)C2)c1OC (stereo unspecified) | 107%
32 | O=C(Nc1ccc(Cl)c(C(F)(F)F)c1)C(Cc1ccccc1)NS(=O)(=O)c1ccc(Br)s1 (stereo unspecified) | 82%
33 | COc1ccc2c(c1)CCc1c(C(=O)Nc3c(C)nn(Cc4ccc(Cl)cc4)c3C)noc1-2 | 107%
34 | Cc1cccc(OCc2cc(=O)n3c(-c4ccccc4)csc3n2)c1C | 77%
35 | Cc1ccc(-c2nc3cc(C(C)C)ccc3o2)cc1NC(=O)c1cc2ccccc2o1 | 19% (active)
36 | Cc1cc2nn(-c3ccc(F)cc3)nc2cc1NC(=O)c1cc(Cl)ccc1Cl | 141%
37 | Nc1ccc2nc(C(F)(F)F)[nH]c2c1 | 95%
38 | CNC(=O)C1CCC(Cn2c(=O)c3sccc3n(CC(=O)Nc3ccc(C)cc3C)c2=O)CC1 (stereo unspecified) | 87%
39 | CCOCCCn1c(SCC(=O)Nc2cc(C)ccc2C)nc2c(oc3ccccc32)c1=O | 90%
40 | Cc1cc(C)c2oc(C(=O)Nc3ccc(S(=O)(=O)N4CCCCCC4)cc3)cc(=O)c2c1 | 62%
41 | COc1ccc(-c2cc3nc(-c4ccc(Br)cc4)cc(C(F)(F)F)n3n2)cc1 | 51%
42 | Cc1cccc(N2CCN(S(=O)(=O)c3ccc4c(c3)CC(=O)N4C)CC2)c1C | 129%
43 | Cc1ccc(C)c(N2CCN(c3nc4ccccc4n4nnnc34)CC2)c1 | 92%
44 | COc1ccc(S(=O)(=O)N2CCN(c3ccccc3OC)CC2)cc1-c1noc(C)n1 | 110%

Row | Compound | survival
45 | CC(Sc1oc(-c2cccs2)nc1S(=O)(=O)c1ccccc1)c1ccccc1 (stereo unspecified) | 44% (active)
46 | CN(C(=O)CSc1nc2ccccc2n1CC(=O)NCc1ccc(F)cc1)c1ccc(F)cc1 | 128%
47 | COc1ccc(Nc2ncc(C(=O)N3CCN(c4ccc(OC)cc4)CC3)c3ccccc23)cc1 | 74%
48 | Cc1ccc(N(C)C(=O)Cn2nc(Cc3ccncc3)c3ccccc3c2=O)cc1C | 84%
49 | CCOC(=O)CSc1nc2ccccc2c(=O)n1-c1cccc(C)c1 | 31% (active)
50 | O=C(NCCCc1nc2ccccc2n1Cc1ccccc1F)c1ccco1 | 63%
51 | CC(=O)N1c2ccccc2C(=O)C1N1CCN(c2cccc(C(F)(F)F)c2)CC1 (stereo unspecified) | 91%
52 | Cc1cc2nn(-c3ccc(F)cc3)nc2cc1NC(=O)c1cccc2ccccc12 | 68%
53 | Cc1cccc(Cn2nnc3c(=O)[nH]c(C4CCN(C(=O)c5ccccc5F)CC4)nc32)c1 | 46%
54 | CCCCCc1nn2cc(-c3ccccc3)nc2s1 | 105%
55 | CCOCCCNC(=O)c1ccc(-c2nc(CS(=O)(=O)c3ccccc3)c(C)o2)cc1 | 66%
56 | Cc1ccc(C(=O)Nc2nnc(S(=O)(=O)N3CCN(c4ccc(F)cc4)CC3)s2)cc1 | 56%
57 | Cc1ccc(Nc2nc3nonc3nc2Nc2cccc(C(F)(F)F)c2)cc1Cl | -1% (active)
58 | Cc1cccc(NC(=O)CSc2nc3ccccc3nc2N2CCC(C)CC2)c1 | 8% (active)
59 | CCOC(=O)c1cccc(Nc2c3c(nc4ccccc24)CCC3)c1 | 68%
60 | O=C(Cn1nc(-c2ccccc2)c2cnc3ccc(F)cc3c21)NC1CCCC1 | 102%
61 | NC(=O)CCn1c2ccccc2c2ccccc21 | 78%
62 | Cc1cc(C)cc(NC(=O)CCc2c(C)nc3c(c2C)c(=O)n(C)c(=O)n3C)c1 | 64%
63 | CN1C(C(=O)Nc2ccc(OC(F)(F)F)cc2)=CC(c2cccs2)=NS1(=O)=O | 31% (active)
64 | CCc1c(C)nc2cc(-c3cc(OC)cc(OC)c3)nn2c1NCCO | 95%
65 | CCOC(=O)c1c(NC(=O)c2cc(-c3cccc(Cl)c3)on2)sc(C(C)=O)c1C | 56%
66 | Cc1sc2ncn(CC(=O)N3CCN(c4cccc(Cl)c4)CC3)c(=O)c2c1S(=O)(=O)N1CCC(C)CC1 | 149%

Row | Compound | survival
67 | CCOC(=O)c1c(C)oc2nc(C)nc(NCC3CCN(Cc4ccccc4C)CC3)c12 | 86%
68 | Cc1ccc(-c2nn3c(-c4ccccc4C)nnc3c3ccccc23)cc1 | 40%
69 | CCOC(=O)C(C)ON1C(=O)c2ccccc2C1=O (stereo unspecified) | 86%
70 | CCc1nc2sc3c(N4CCC(C)CC4)ncnc3c2c2c1CCCC2 | 134%
71 | Cc1ccc(/C=C/c2onc(C)c2S(=O)(=O)N2CCC(C(=O)N3CCC(N(C)C(C)C)CC3)CC2)cc1 | 67%
72 | Cc1oc(-c2cccc(Cl)c2)nc1CSc1nncn2c1cc1occc12 | 103%
73 | Cc1cccc(C(CC(=O)NCC2(c3ccccc3)CCCC2)c2ccccc2)c1O (stereo unspecified) | 38% (active)
74 | COc1ccc(C(=O)NC(c2ccc(Cl)cc2)c2cc(Cl)c3cccnc3c2O)cc1 (stereo unspecified) | 88%
75 | CCOC(=O)c1ccc(NC(=O)c2csc3c2CCCCC3)cc1 | 39% (active)
76 | CCOC(=O)c1c(C)oc2ccc(N(C(C)=O)S(=O)(=O)c3c(C)cc(C)cc3C)cc12 | 168%
77 | COc1ccc(-c2nn(-c3ccc(F)cc3F)c3c2cnc2ccc(F)cc23)cc1 | 79%
78 | COc1ccc(C2=Nn3c(nc4sc(C(=O)Nc5cccc(C)c5)c(C)c4c3=O)SC2)cc1 | 105%
79 | COc1cc2cc(CN(Cc3ccc4c(c3)OCO4)C(=O)NCc3ccccc3)c(=O)[nH]c2cc1OC | 102%
80 | Cc1cccc(NC(=O)c2c(NC(=O)C(F)(F)F)sc3c2CCCCC3)c1 | -3% (active)
81 | COc1cc2oc(=O)c(CC(=O)NCc3ccc(OC)c(OC)c3)c(C)c2cc1Cl | 71%
82 | O=C(Cc1cccs1)NC1CC(=O)N(c2ccc(F)cc2)C1 (stereo unspecified) | 99%
83 | CCOc1ccc(CN(C(=O)c2cc(=O)c3cc(Cl)ccc3o2)C2CCS(=O)(=O)C2)cc1 (stereo unspecified) | 104%
84 | CCc1ccc(NC(=O)c2sc3nc4c(cc3c2N)CN(CC)CC4)cc1 | 49% (active)
85 | CCc1ccccc1N(CC)C(=O)c1cc2c(s1)-c1ccccc1OC2 | -5% (active)
86 | CN(C)c1ccc(CNC(=O)c2ccc(Cn3c(=O)c4cccn4c4cccnc43)cc2)cc1 | 60%
